Measured values published in PubChem BioAssay (NCI).
The panel holds about 83,000 compounds, 20% with a hit somewhere; the sample as a whole holds those more often.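 48-hour exposure, single concentration, 96-well plates; percent growth endpoint where 0 means no net growth. Active: below 10.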 Values without a mark were called inactive. The source made the active and inactive calls.

Experiments:
Assay in all cases: NCI-60 one-dose screen, 48 h (100 = growth as untreated, 0 = no growth, -100 = all killed)
Settings in all cases: 10 µM unless noted
[1] = tested on: HCT-15 colon
[2] = tested on: HT29 colon
[3] = tested on: SNB-75 CNS
[4] = tested on: SNB-19 CNS
[5] = tested on: U251 CNS
[6] = tested on: PC-3 prostate
[7] = tested on: SK-MEL-5 melanoma
[8] = tested on: UACC-62 melanoma
[9] = tested on: LOX IMVI melanoma
[10] = tested on: SK-MEL-28 melanoma
[11] = tested on: SK-MEL-2 melanoma
[12] = tested on: EKVX NSCLC
[13] = tested on: UO-31 renal
[14] = tested on: TK-10 renal
[15] = tested on: ACHN renal
[16] = tested on: CAKI-1 renal
[17] = tested on: A498 renal
[18] = tested on: CCRF-CEM leukemia
[19] = tested on: MOLT-4 leukemia
[20] = tested on: SN12C renal

SMILES | growth [1] | growth [2] | growth [3] | growth [4] [%] | growth [5] | growth [6] | growth [7] | growth [8] | growth [9] | growth [10] | growth [11] | growth [12] | growth [13] | growth [14] | growth [15] | growth [16] | growth [17] | growth [18] | growth [19] | growth [20]
CCN(CC)CCCNc1cc(OC)cc2cccnc12 | 99.7% | 91.6% | 111% | 109 | 94.8% | 93.8% | 95.3% | 110% | 97.2% | 126% | 109% | 107% | 91.6% | 109% | 110% | 103% | 81.5% | 114% | 104% | 
Oc1ccc(Cc2ccc(O)c3ncccc23)c2cccnc12 | 13.1% | 57.6% | 12.9% | 15.9 | 6.14% (active) | 5.52% (active) | -47.3% (active) | 1.18% (active) | 16.7% | 30.3% | -17.9% (active) | 8.21% (active) |  | -9.53% (active) | -4.29% (active) | 16.2% | 5.58% (active) | 17.4% | 11.8% | 8.11% (active)
C(=N\Nc1nnc2n1N=C(c1ccccc1)CS2)/c1ccc(OCc2ccccc2)cc1 | 97.4% | 114% | 108% | 102 | 97.6% | 76.2% | 82.9% | 89.8% | 95.8% | 104% | 104% | 101% | 79.5% | 98.2% | 112% | 107% | 108% | 97.2% | 92.8% | 
COc1ccc(-c2cc(-c3ccc(Nc4nc(Nc5ccc(Cl)cc5)nc(Nc5ccc(Cl)cc5)n4)cc3)no2)cc1 | 76.1% | 78.9% | 89.1% | 107 | 62.4% | 60.5% | 73% | 101% | 76.3% | 89.7% | 58.1% | 76.3% |  | 108% | 83.6% | 83.3% | 86.8% | 38.9% | 9.97% (active) | 94%
CCCN1C(=O)N(CCC)C2C1NC(=S)N2/N=C/C=C/c1ccccc1OC (stereo unspecified) | 19.3% | 2.43% (active) | -17.4% (active) | 24.6 | 11.9% | 28.7% | 26.9% | 28.5% | 41% | 50% | 49.6% | 51.5% |  |  | 41.4% | 26.6% | -5.66% (active) | 10.1% | 27.6% | 38.3%
Nc1ncc(-c2ccc3ncnc(N4CCc5ccc(Cl)cc54)c3c2)cn1 | 7.19% (active) | 1.74% (active) | -11.6% (active) | 14.1 | 9.31% (active) | 8.82% (active) | -52.2% (active) | -23.6% (active) | 1.27% (active) | -6.35% (active) | -53.3% (active) | 2.36% (active) | -21.7% (active) | -30.3% (active) | 3.09% (active) | 5.95% (active) | -55.2% (active) | 4.45% (active) | -39% (active) | 
COc1cccc(/C=C/C(=O)/C=C(/C=C/c2cccc(OC)c2OC)OB(F)F)c1OC | 29.4% | 49.2% | 65.8% | 77.7 | 36.4% | 57.9% | 93.4% | 42.4% | 18.2% | 50.7% | 110% | 87.7% | 37.8% | 68% | 19.6% | 35.8% | 122% | 7.53% (active) | 9.58% (active) | 
CCCC1Cc2cc(-n3nc(C)c4c3CC(C)(C)CC4=O)cc(NC3CCC(O)CC3)c2C(=O)N1 (stereo unspecified) | 26.1% | 11.6% | 66.6% | 50 | 41.5% | 42.8% | 40.7% | 6.33% (active) | 5.91% (active) | 31.5% | 48.7% | 62.8% |  | 38.2% | 29.3% | 30.4% | 37.6% | 35% | 16.8% | 38%
CSc1nc(CC(C)C)c(C#N)c(=O)n1C | 46.1% | 69.7% | 61% | 82.1 | 81.8% | 62.9% | 70.9% | 53.8% | 68.4% | 68.3% | 85.8% | 64.3% |  |  | 55.6% | 56.8% | 47% | 49.2% | 46.1% | 29.1%
COc1ccc(Nc2nccc(Nc3ccc4[nH]ncc4c3)n2)cc1 | 6.21% (active) | 12.1% | 65.8% | 59.7 | 35.5% | 13.5% | 1.85% (active) | 38.6% | 19% | 65.8% | 29.8% | 50.9% |  | 19.3% | 29.2% | 38.3% | 36.5% | -1.69% (active) | 1.45% (active) | 43.4%
O=C(/C=C/c1ccco1)Nc1ncc(Cc2ccc(F)cc2)s1 | 15.3% | 7.2% (active) | 19.9% | 48 | 22.6% | 30.2% | 25.9% | 16.8% | 28.9% | 48% | 48.8% | 29.1% |  | 62.3% | 40.2% | 34.4% | 19.3% | 21.9% | 20.9% | 28.5%
Cc1[nH]c(C2CC(c3ccc(C(F)(F)F)c(F)c3)=NN2C)c(C)c1C(=O)NCC(F)(F)F (stereo unspecified) | 92.2% | 102% | 96.9% | 91.9 | 96.8% | 98.1% | 93.6% | 82.3% | 93.1% | 101% | 107% | 87.7% |  | 116% | 99.3% | 81.1% | 30.8% | 93.6% | 72.9% | 93.1%
CC(=O)[C@H]1CC[C@]2(C)[C@@H]1CC[C@@H]1[C@@]3(C)C/C(=C/c4cccnc4)C(=O)C(C)(C)[C@@H]3CC[C@]12C | 54.4% | 57.1% | 106% | 87.1 | 60.7% | 26.9% | 38.9% | 59.9% | 87.6% | 94.9% | 85.3% | 85.1% |  | 162% | 87.3% | 72.5% |  | 31.7% | 20.3% | 75.6%
O=C(O)c1nn(-c2ccc(Cl)cc2)nc1N1CCCC1 | 92.2% | 104% | 85.7% | 103 | 92.3% | 95.4% | 96.4% | 99.6% | 93.6% | 105% | 102% | 88.3% |  | 133% | 99.4% | 97.6% | 74.3% | 100% | 97.5% | 101%
CC(C)(C)n1cc(-c2ccnc(NCCNS(=O)(=O)c3ccc(Br)cc3)c2)c(-c2cccc(O)c2)n1 | -0.0275% (active) | -11% (active) | 19.4% | 52.3 | 21.7% | 25.4% | -19% (active) | 49.6% | 12.7% | 38.5% | 30.3% | 43.4% |  | 55.6% | 25% | 29.1% | 11.5% | 27.7% | 12.9% | 35.7%
Cc1ccc(C(F)(F)F)cc1N1CCN(C(=O)[C@H]2C[C@H]2c2ccc(C(F)(F)F)nc2)CC1 | 93.2% | 79.8% | 92.2% | 90.5 | 94.2% | 77.7% | 81.6% | 74.8% | 96.2% | 100% | 89.1% | 90.7% |  | 96.4% | 91.8% | 69.3% | 95.3% | 90.2% | 73.2% | 92.6%
